Laboratory results reported in PubChem BioAssay (NCI).
Where “and” joins values, the source holds several entries; their conditions need not be identical. Identical values can stand only once. Compounds without any hit were thinned out: in the full panel of roughly 83,000, 20% have a hit.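 Treatment: one concentration, 48 hours, 96-well format. Scoring: percent growth, with anything below 10 considered active.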 Calls of active or inactive are those of the source.

Test system: MDA-MB-468 breast
Assay: NCI-60 one-dose screen, 48 h (100 = growth as untreated, 0 = no growth, -100 = all killed)
Settings: 10 µM unless noted

Row | SMILES | growth
1 | CNc1nc2ncn(C)c2c(=O)[nH]1 | 101% (inactive)
2 | CCCCCC(=O)OCCC1CCCCC1 | 99% (inactive)
3 | CCCCCn1sc(=O)n(Cc2ccc(CNC(=O)C(C)c3ccc(CC(C)C)cc3)cc2)c1=O (stereo not given) | 106% (inactive) and -81% (active)
4 | COc1cc(OC)c(S(N)(=O)=O)cc1C(=O)/C=C/c1ccc(Cl)cc1 | -57.8% (active)
5 | O=C1CC(SC(=S)C2CCCC2=O)C(=O)N1 (stereo not given) | 106% (inactive)
6 | CC1Cc2c(ncnc2-n2cnc3ccccc32)N(C)c2ccccc21 (stereo not given) | 9.47% (active)
7 | CN(C)c1ccc(/C=C/c2ccnc3ccccc23)cc1 | -9.88% (active)
8 | CCN(CC)CCOc1ccc(/C(=C(/C)c2ccccc2)c2ccc(OC(C)=O)cc2)cc1 | 87.9% (inactive)
9 | COc1ccc2cc(-c3cc(OC)c(OC)c(OC)c3)c(=O)oc2c1 | 46.5% (inactive)
10 | COc1ccc(C(=O)C[C@]2(O)C(=O)Nc3c(Cl)ccc(Cl)c32)cc1 | -7.27% (active)
11 | COc1ccc(C2CC(c3ccc4ccccc4c3)=NN2c2nc(O)c(C3=c4cc(OC)ccc4=NC3=O)s2)cc1 (stereo not given) | -46.5% (active)
12 | CCCCc1c(CCC)c(=N)c2ccccc2n1C | 74.2% (inactive)
13 | O=C(Nc1ncc(Cc2ccccc2)s1)c1ccc2c(c1)OCCCO2 | 7.91% (active)
14 | COC(=O)C1=C(C)NC(C)=C(C(=O)OC)C(N2C(=O)CCC2=O)C1 (stereo not given) | 63.4% (inactive)
15 | NCCOc1ncccc1/C=C1\c2ccccc2-c2ccc(C(F)F)cc21 | 85.5% (inactive)
16 | Cc1ccc(C)c2c(C)c(C(=O)Nc3cccc(-n4cccn4)c3)oc12 | 27.8% [50 µM] (inactive)
17 | CC(C)(C)[Si](C)(C)OC1[C@@H](COC(=O)NC(=O)CCl)O[C@@H](n2cnc3c(N)ncnc32)[C@H]1O[Si](C)(C)C(C)(C)C (stereo not given in full) | 65% (inactive)
18 | CCCCCC/C=N/Nc1ccc([N+](=O)[O-])cn1 | 108% (inactive)
19 | Nc1ccccc1NC(=O)CCCCCCC(=O)Nc1ccc2c(c1)/C(=C/c1ccc[nH]1)C(=O)N2 | 32.9% (inactive)
20 | CC(=O)Nc1nc(C)c(C(=O)N/N=C/N2CCOCC2)s1 | 116% (inactive)

Row | SMILES | growth
21 | Cc1ccc(C)c2c1CCC2C(C)C (stereo not given) | 106% (inactive)
22 | CC(C)n1c2ccc(Br)cc2c2c3c(c4c5ccccc5ccc4c21)C(=O)NC3=O | 93.5% (inactive)
23 | CCn1cnc(C[C@H](NC(=O)[C@@H](NC(=O)Nc2cc(C(F)(F)F)cc(C(F)(F)F)c2)C(C)C)C(=O)OC)c1 | -81.1% [100 µM] (active)
24 | Cn1ccnc1C(=O)/C=C/c1ccc(CC(=O)Nc2cc(F)c(F)c(F)c2)cc1 | -23.4% (active)
25 | O=C1c2c(O)cc(O)cc2-c2c(-c3ccc(O)cc3)oc3cc(O)cc1c23 | 46.4% (inactive)
26 | C/C=C/CSC(C)(C)C(=O)NC | 96.4% (inactive)
27 | CC(=NCc1ccccc1)c1ccc(O)cc1O | 118% (inactive)
28 | CCn1c(=O)c(C(=O)NCCCO)c(O)c2ccccc21 | 112% (inactive)
29 | COc1ccc(/C=C(\C#N)c2cc3ccccc3n2C(C)=O)cc1 | 58.8% (inactive)
30 | O=C(/C=C/c1ccc(C(F)(F)F)cc1)c1ccc(Nc2nc(NCCO)nc(Nc3ccc(Cl)cc3)n2)cc1 | 69.4% (inactive)
31 | CC(=O)O[C@H]1CC[C@]2(C)C3=C(C(=O)C[C@H]2C1(C)C)[C@]1(C)CC[C@H]([C@H](C)CCC(=O)O)[C@@]1(C)CC3=O | 113% (inactive)
32 | O=C(/C=C/c1cccc(Cl)c1)c1ccc(O)c(CN2CCN(c3cc4c(cc3F)c(=O)c(C(=O)O)cn4C3CC3)CC2)c1 | 28.8% (inactive)
33 | O=C(/C=C/CN1CCCCC1)Nc1cc2c(Nc3ccc(F)c(Cl)c3F)ncnc2cc1OCCOC(F)F | -48.7% (active)
34 | CSc1nc2c(c(=O)[nH]1)N=C1c3ccccc3C(=O)C1C(c1ccccc1)N2 (stereo not given) | 15.4% (inactive)
35 | CCCCCCCCCCCCCC1=NCC[N+]1(CCO)Cc1ccccc1 (stereo not given) | -81.2% (active)
36 | Nc1ccccc1NC(=O)c1ccc(CN2CCC/C(=C\c3ccccn3)C2=O)cc1 | -6.37% (active)
37 | COC1C(O)CC(OC2CC(OC3CC(O[C@@H]4C(=O)c5c(cc6cc(OC7CC(OC8CC(O)C(O)C(C)O8)C(O)C(C)O7)c(C)c(O)c6c5O)CC4[C@H](OC)C(=O)C(C)=O)OC(C)C3O)OC(C)C2O)OC1C (stereo not given in full) | -64.7% (active)
38 | Cc1ccc(Oc2c(/C=N/NC(=O)Cn3c(=O)sc4ccccc43)c(C)nn2-c2ccccc2)cc1 | 41% (inactive)
39 | O=C(CN1CCN(c2ccccc2)CC1)N1CCN(c2nnc(-c3ccc(Cl)cc3)c(-c3ccc(Cl)cc3)n2)CC1 | 78.7% (inactive)
40 | CCN1C(=O)N(CC)C2C1NN=c1s/c(=C3\C(=O)N(CCC(C)C)c4ccccc43)c(=O)n12 (stereo not given) | 27.1% (inactive)
